# High-throughput results as filed in PubChem.
# An excerpt weighted towards active compounds, which were near 11% of everything screened.
# Luciferase inh: blocks purified firefly luciferase enzyme activity. purified P. pyralis luciferase, luminescence, biochemical. Potency, µM (titrated, usually from 115 µM), hits mostly inhibitors. hit rate 2.5% among 76,000; further: nearly all actives have a fitted effect of over 65% in size
#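 Purified 10nM P. pyralis luciferase with 10uM D-luciferin and 10uM ATP in 50mM Tris acetate pH 7.5, 10mM Mg acetate, 0.01% Tween-20, 0.05% BSA. qHTS titration; luminescence read by CCD imager.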
# HEK cytotox: HEK 293 cell cytotoxicity; hit rate 6.6% among 94,000; AID 1345083; HEK 293 viability, ATP luminescence (CellTiter-Glo), 48-72 h; Potency, µM (series often up to 115 µM), inactives show at the top dose activity change, negative = cytotoxicity, usual class: inhibitors; further: nearly all actives have a fitted effect of over 60% in size
#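 Viability of HEK 293 cells, plated at 250 cells/well, was judged by cellular ATP after compound treatment for 48 or 72 hr. Luminescence was imaged 10 min after CellTiter-Glo addition at room temperature.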
# NPR1 antag: antagonists of human natriuretic peptide receptor Npr1; hit rate 1.6% among 76,000; P16066; HEK293 hNpr1 GloSensor cGMP, ANP-stimulated luminescence; Potency, µM (doses to about 46.3 µM), inactives show at the top dose activity change, negative = inhibition, most hits filed as inhibitors; AID 1347048; calls by dose curve; further: nearly all actives have a fitted effect of over 60% in size
#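 Compound pre-incubated 30 min at room temperature on GloSensor-loaded HEK293 cells stably carrying hNpr1 and the pGS-40F cGMP biosensor. Stimulation uses hNppA at 0.1 nM final; luminescence is taken at baseline and 20 min post-agonist.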
# 3T3 cytotox: kills NIH 3T3 cells; Potency, µM (titrated, usually from 96.7 µM), without a hit: top-dose activity change, negative = cytotoxicity, most hits filed as inhibitors; hit rate 4.3% among 94,000; NIH 3T3 viability, CellTiter-Glo ATP luminescence, 48-72 h; AID 1345082; further: nearly all actives have a fitted effect of over 55% in size
#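 Luminescent ATP readout (CellTiter-Glo, 10 min RT) after 48 or 72 hr compound exposure of NIH 3T3 cells seeded at 400 cells/well in 1536-well format; quantitative HTS.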
# * hit, by the source's call; i = inactive; ? = inconclusive; / = not tested or not shown; [ ] = another dose, or the depositor's remark. Unless noted, the call rests on the fitted dose curve; in most records, active means well fitted curve in the direction sought with a large enough effect; inconclusive means small, poorly fitted or top-dose-only effect, or another doubt; inactive means no such curve, though single readings can be large; an effect the other way counts as inactive or inconclusive. On the % scale 0 is the no-effect control and ±100 the full control effect; potency means the concentration at half of the fitted maximal effect.
SMILES,Luciferase inh,HEK cytotox,NPR1 antag,3T3 cytotox
c1cncc(O[C@H]2COCCN(C3CCC3)C2)c1,i,?,1.1%[70.6 µM],50.1µM*
COc1cccc(C(=O)N2CCC3(CC2)Cc2ccccc2NC3=O)c1,i,44.7µM*,-2.2%,35.5µM*
O=C(COc1ccc(F)cc1)N1CCCN(c2cc(-c3ccc(Br)cc3)[nH]n2)CC1,i,44.7µM*,?,?
COc1ccc(OC)c(NC(=O)c2cc(-c3ccc[nH]3)n[nH]2)c1,?,39.8µM*,-8.5%,44.7µM*
O=C(NCc1ccnc2[nH]ccc12)c1cccc(Cl)c1,?,-19.1%[172 µM],4.2%[70.6 µM],?
CCCCn1c(=O)c(C(=O)N2CCN(C(=O)c3ccccc3F)CC2)nc2cccnc21,/,-6.6%,/,?
COc1ccc(Nc2cnc3ccc(-c4ccccc4OC)nn23)cc1,?,79.4µM*,-13.7%[70.6 µM],?
Cc1nc2c(c(-c3ccc(Cl)cc3)n1)CCN([S+](C)(=O)[O-])CC2,i,-1.5%,2.2%,-27.8%
CC1=C[C@@H](CNS(=O)(=O)c2ccccc2)[C@H](C(C)C)C[C@H]1CC(=O)NCCN(C)C,i,?,-0.9%,?
Clc1ccc(CNc2nc(-c3ccccc3)no2)cc1,15.8µM*,?,-30.4%,?
CN(C)c1ccc(CN2CCC3(C2)C(=O)N(Cc2ccccc2)c2ccccc23)cc1 (stereo not given),i,35.5µM*,-11.4%,?
CN(Cc1ccc(-c2ccccc2)cc1)Cc1ccccn1,50.1µM*,50.1µM*,-19.7%[70.6 µM],?
Cc1ccccc1CC(=O)N1CCC2(CC1)N=C(c1cccc(Br)c1)NO2,i,89.1µM*,?,?
COc1ccc(CN2CCOc3nc(-c4ccc(C(=O)N(C)C)cc4)ncc3C2=O)cc1,?,?,-17.6%[70.6 µM],-11.1%[138 µM]
COc1ccccc1CC(=O)N1CCCc2ncc(C(=O)Nc3cccc(C(F)(F)F)c3)cc21,i,50.1µM*,-12.7%,?
Cc1ccsc1C(=O)N1CCC(N2C(=O)C(OCC3CC3)C23CCCCC3)CC1 (stereo not given),i,?,4.0%,-27.3%
COc1ccc(NC(=O)NC[C@H]2COCc3nc4ccccc4n32)cc1,89.1µM*,-14.4%[172 µM],3.2%[70.6 µM],?
O=C1NC(=NC2CCCCC2)C2(CCCN(Cc3cccnc3)C2)N1c1cc(F)cc(F)c1 (stereo not given),/,-9.6%,/,11.2µM*
COc1cccc(C(=O)N(C)Cc2ccccc2C(F)(F)F)c1,i,100µM*,-0.2%[70.6 µM],?
Cc1ccc(C(=O)NC2CCN(Cc3cccc(-c4cccc(C)c4)c3)CC2)cc1,/,39.8µM*,/,31.6µM*
O=C(c1ccccc1)N1CCC2(CC1)C(=NC1CCCCC1)NC(=O)N2c1cc(F)cc(F)c1,/,-9.4%,/,31.6µM*
CCOc1ccc(C2NC(=O)N(CCC(C)C)C3=C2C(=O)OC3)cc1 (stereo not given),i,?,-0.2%,-21.7%
O=S(=O)(c1cccc2ccccc12)N1CCCC(CO)(Cc2cccc(Cl)c2)C1 (stereo not given),i,?,3.4%,44.7µM*
CCCCCNC(=O)c1ccccc1-c1ccc(OC)nn1,/,-16.2%[172 µM],/,-18.0%[138 µM]
COc1ccccc1-n1c(=O)c(C(=O)N2CCN(C(=O)C(C)(C)C)CC2)nc2cccnc21,/,-4.3%,/,2.4%
SMILES,Luciferase inh,HEK cytotox,NPR1 antag,3T3 cytotox
CCCn1ncc(CN(C)CC2CCN(CCc3ccc(Cl)cc3)CC2)c1C,i,22.4µM*,-1.6%,35.5µM*
FC(F)(F)c1cccc(-c2cc(-c3ccncc3)c3cncn3c2)c1,i,?,-19.2%[70.6 µM],35.5µM*
CCC1Oc2ccc(NC(=O)Cc3ccc(OC)cc3)cc2CN(Cc2ccc3c(c2)OCO3)C1=O (stereo not given),i,22.4µM*,-12.1%,?
O=C(NCc1ccc(F)cc1)c1cc(-c2cc(Cl)cc(Cl)c2)c2nncn2n1,/,-8.6%,/,-20.5%
O=C(CC[C@@H]1CNC(=O)[C@@H]2C[C@H](NC(=O)Nc3cccc(Cl)c3)CN12)NCc1cccnc1,i,-9.6%,7.2%,-17.4%
CC(C)(C)OCC1CN(Cc2cccc(F)c2)[S+](=O)([O-])c2cccnc2O1 (stereo not given),/,?,/,-28.4%[46.1 µM]
O=C(c1ccccc1Cl)N1CCC2(CC1)CC(=O)N(c1ccccc1)c1ccccc1O2,i,79.4µM*,-5.7%,?
